About 290 (24%) of roughly 1,200 compounds were called active. Inconclusive results (about 9%) are left out. How the calls were made is not given here. Not all results are given here. Entries with a potency or affinity are not part of this list.

The nature of this experiment: LCL viability reduction – cell-based, plate reader, cherry-picks, set 2, cytotoxicity control, dose response (AID 504882). Conditions: EBV lymphoblastoid cells (LCL) viability; series mostly up to 19.5 µM.
Consider `CC[C@]1(C(=O)OC)[C@H]2C(=O)N(Cc3ccccc3)C(=O)[C@H]2[C@H]2CN=C(SCc3ccc(C#N)cc3)N21`, for which the compound was called inactive.
With `COc1ccc(CN2C(=O)c3cccnc3C2Nc2cc(Cl)ccc2OC)cc1` (stereo not given) the entry was “inactive”; with `Clc1ccc(-c2cn3nc4c(nc3n2)CCCC4)cc1`, “inactive”.
With `COCCn1c(SCCN2CCOCC2)nc2c1c(=O)[nH]c(=O)n2C` the entry was “inactive”; with `COc1cc2nc(N3CCN(C(=O)C4CCCO4)CC3)nc(N)c2cc1OC` (stereo not given), “inactive”; with `O=C(Nc1ccc2c(c1)C(=O)OC2)c1ccc(C(F)(F)F)cc1`, “inactive”.
The entry for `C/C(=N\Nc1ccc(C(F)(F)F)cc1[N+](=O)[O-])C(C)C` is “inactive”.
For the compound `COC(=O)c1ccc2nc(-c3cccc(N)c3)cn2c1`, the call was inactive.
The entry for `CCOC(=O)Nc1ccc2c(c1)N(C(=O)CN(C)C)c1ccccc1CC2` is “inactive”.
With `COc1ccc(-c2nc(C)ncc2-c2ccccc2)c(O)c1` the entry was “inactive”; with `c1ccc(OCCSc2nnc3sc4ccccc4n23)cc1`, “inactive”; with `COc1ccc(N2C(=O)C(=O)/C(=C(/O)c3ccc(C)cc3)C2c2cccnc2)cc1` (stereo not given), “inactive”.
Turning to `O=C1CCCCC1Sc1nnc(-c2ccc3c(c2)OCO3)o1` (stereo not given), the result was inactive.
With `COc1ccc(NC(=O)c2cc3ccccc3oc2=O)cc1` the entry was “inactive”.
The entry for `COc1ccc(NC(=O)NCCN2CCc3ccccc3C2)cc1` is “inactive”.
The entry for `N#Cc1c(NC(=O)CCCC(=O)O)sc2c1CCCCC2` is “inactive”; for `COC(=O)c1c(NC(=O)c2nn(C)cc2Cl)sc2c1CCCC2` it is “inactive”; for `NC(=O)c1sc2nc3c(c(-c4ccccc4)c2c1N)CCC3` it is “inactive”.
`Cc1ccc(NC(=O)NNS(=O)(=O)c2ccc(Br)cc2)cc1`: the compound was classed as inactive.
The entry for `O=C(CSc1nc2ccccc2c(=O)n1CCCN1CCOCC1)Nc1ccc(Br)cc1` is “inactive”.
For the compound `CC(C)(C)c1ccc(C(=O)N2CCC(=O)N(C(CO)Cc3ccccc3)CC2)cc1` (stereo not given), the call was inactive.
With `O=C(N1CCOCC1)N1CCN(S(=O)(=O)c2ccc(Cl)cc2)C1` the entry was “inactive”; with `Cc1cccc(/C=N/NC(=O)CNc2cccc3ccccc23)n1`, “inactive”.
For the compound `O=C(O)c1ccc(C=NNC(=O)c2cccc3ccccc23)cc1`, the call was inactive.
The entry for `COc1ccc(-c2[nH]ncc2/C=N\NS(=O)(=O)c2ccc(Cl)cc2)cc1` is “inactive”; for `O=[N+]([O-])c1ccc(Cl)c(S(=O)(=O)NCC2CCCO2)c1` (stereo not given) it is “inactive”.
With `CCN(c1ccccc1)S(=O)(=O)c1ccc(Cl)c(NC(=O)Nc2ccc(Cl)cc2C#N)c1` the entry was “inactive”; with `CCOc1ccc(OCc2cccc(C(=O)N3CCCCCC3)c2)cc1`, “inactive”.
With `COc1ccc(C(=O)NCCN2CCOCC2)cc1[N+](=O)[O-]` the entry was “inactive”; with `COc1cccc(/C=C2\SC(=S)N(CCC(=O)NCCc3ccc(O)cc3)C2=O)c1`, “inactive”; with `COc1ccc(C(=O)NCCNc2nc3cc(C)c(C)cc3cc2C)cc1`, “inactive”.
For `COc1ccc(C(=O)Nn2c(SCC(=O)c3ccc(Cl)cc3)nc3ccccc3c2=O)cc1`, the compound was classed as inactive.
The entry for `COc1ccc(-c2cc3c(=O)n(CC(=O)NCCCN4CCN(Cc5ccccc5)CC4)ncn3n2)cc1` is “inactive”; for `O=c1[nH]c(Nc2nc3ccccc3o2)nc2c1CCCC2` it is “inactive”.
With `Cc1cccc(C)c1Nc1nc2ccccc2o1` the entry was “inactive”; with `COc1ccc(-n2c(C)c(C(C)=O)c3cc(OC(C)=O)ccc32)cc1`, “inactive”; with `CC(=O)Nc1ccc(OCCCNC(=O)c2c(-c3ccccc3)noc2C)cc1`, “inactive”.
With `COc1ccccc1NC(=O)Cn1nnc(-c2ccccc2NS(=O)(=O)c2ccccc2)n1` the entry was “inactive”; with `CCN(CC)Cc1cc(Nc2ccnc3cc(Cl)ccc23)ccc1O`, “inactive”.
Regarding `O=C1CSC(=S)N1Cc1ccccc1`, the result was inactive.
`CC(=O)O[C@H]1CC[C@@]2(C)C(=CC[C@H]3[C@@H]4CC[C@H](C(C)=O)[C@@]4(C)CC[C@@H]32)C1`: the call was inactive.
The entry for `Cc1ccc(N=c2c([N+](=O)[O-])nn(-c3ccc4c(c3)OCCO4)n2O)cc1F` is “inactive”; for `COCCNC(=O)C(=O)NCC1OCCN1C(=O)c1ccc(Cl)cc1` (stereo not given) it is “inactive”.
The entry for `CCCn1c(C)cc(C(=O)COC(=O)c2ccc[nH]c2=O)c1C` is “inactive”; for `COc1cc2oc(=O)cc(-c3ccc(-c4ccc(N(C)C)cc4)cc3)c2c(OC)c1OC` it is “inactive”.
`Cc1nn(CCCC(=O)Nc2cccnc2Cl)c(C)c1[N+](=O)[O-]`: the outcome was inactive.
The entry for `Cc1sc2nc(SCC(=O)OC(C)C)n(C)c(=O)c2c1C` is “inactive”; for `COCCn1c(C)cc(C(=O)COC(=O)c2n[nH]c3ccccc23)c1C` it is “inactive”; for `Cc1nn(C(C)(C)C)c(C)c1/C=N/OC(=O)Nc1ccc(Cl)c(Cl)c1` it is “inactive”.
The entry for `CCCCCCCCOC(=O)/C=C/c1c(C)[nH]c(=O)[nH]c1=O` is “inactive”; for `COC(=O)c1ccc(COc2ccccc2/C=C/C(=O)c2ccc(OCC(=O)O)cc2)cc1` it is “inactive”.
On to `CC(C)Oc1ccc(C(=O)Nc2nnc(SCC(=O)N3CCOCC3)s2)cc1`, for which the compound was classed as inactive.
For `COC(=O)CCNc1ccc2c(c1)OCCO2`, the outcome was inactive.
The entry for `COc1ccc2[nH]c3c(=O)n(CCCCC(=O)N4CCC(C(N)=O)CC4)c(=S)[nH]c3c2c1` is “inactive”; for `Cc1c(/C(O)=C2/C(=O)C(=O)N(CCN3CCOCC3)C2c2ccccn2)cnn1-c1ccccc1` (stereo not given) it is “inactive”.
As to `O=[N+]([O-])c1cc(/C=N\O)ccc1Oc1ccc(F)cc1`, the compound was classed as inactive.
The entry for `O=[N+]([O-])c1ccc(/C=N/Nc2cc(Cl)nc(-c3ccccc3)n2)cc1` is “inactive”; for `CCOc1ccc(Nc2ncnc3ccc([N+](=O)[O-])cc23)cc1` it is “inactive”.
With `COc1ccc(NC(=O)COC(=O)/C=C/c2ccc(OC)c(S(=O)(=O)N3CCOCC3)c2)cc1` the entry was “inactive”.
`Cc1nc(N)nc(N)c1/C=C/C(C)(C)c1ccc(Cl)cc1`: the compound was classed as inactive.
The entry for `COc1cc2cc(C(=O)N3CCN(c4ccccc4OC)CC3)[nH]c2cc1OC` is “inactive”.
With `Cc1ccc(C(=O)NCCc2cccs2)cc1` the entry was “inactive”; with `C=CCN1CCc2cc(O)c(O)cc2C(c2ccccc2)C1` (stereo not given), “inactive”; with `CCON1C(=O)C2(CCCCC2)C(=O)C12C=CCCC2` (stereo not given), “inactive”.
As for `Cc1nc(C)n(C(C)CNC(=O)c2ccco2)n1` (stereo not given), the result was inactive.
As for `COc1ccc(C(c2sc3nc(C)nn3c2O)N2CCC(C(N)=O)CC2)cc1OC` (stereo not given), the result was inactive.
With `Cc1cc(C(=O)COc2cccnc2[N+](=O)[O-])c(C)n1-c1ccccc1F` the entry was “inactive”.
With `O=C(NCCc1cn2ccccc2n1)C1CCCCC1` the entry was “inactive”.
With `COc1ccc(-c2cc3nc(-c4ccccc4)cc(N4CCCC(O)C4)n3n2)cc1` (stereo not given) the entry was “inactive”.
With `O=C(CCc1ccccc1Cl)N1CCN(S(=O)(=O)c2ccccc2)CC1`, the result was inactive.
The entry for `CC[C@]1(C(=O)OC)[C@H]2C(=O)N(Cc3ccccc3)C(=O)[C@H]2[C@H]2CN=C(SCc3ccc(Cl)cc3)N21` is “inactive”.
`Cc1ccc2oc(C(=O)Nc3ccc(S(=O)(=O)Nc4onc(C)c4C)cc3)c(C)c2c1`: the compound was classed as inactive.
The entry for `CCc1sc(C(=O)Nc2ncccc2O)cc1C` is “inactive”; for `CCn1nc(C(=O)Nc2nc(-c3ccccn3)cs2)c2ccccc2c1=O` it is “inactive”.
`CCC(C)(C)NC(=O)C(c1ccc(F)cc1)N(CCOC)C(=O)CCC(=O)Nc1nccs1` (stereo not given): the compound was classed as inactive.
On to `CCOC(=O)c1c(NC(=O)C2C3CCC(O3)C2C(=O)O)sc(C)c1-c1ccc(F)cc1` (stereo not given), for which the call was inactive.
The entry for `CC1CCc2nc(N)c(C#N)c(-c3cccnc3)c2C1` (stereo not given) is “inactive”; for `CCSC1=C(C#N)C(c2ccc(C)o2)CC(=O)N1` (stereo not given) it is “inactive”; for `Cc1cc(=O)[nH]c(=S)[nH]1` it is “inactive”.
For `COc1ccc(S(=O)(=O)N2CCN(C(=S)NCC3CCCO3)CC2)cc1OC` (stereo not given), the outcome was inactive.
As for `CCOc1ccc(N/C=C/C(=O)c2ccccc2)cc1`, the compound was classed as inactive.
The entry for `Cc1c(NC(=O)c2cccc(NC(=O)COc3ccccc3C#N)c2)c(=O)n(-c2ccccc2)n1C` is “inactive”.
With `Cn1cc(S(=O)(=O)N2CCN(C(=O)c3ccco3)CC2)c(=O)n(C)c1=O` the entry was “inactive”; with `CSc1oc(-c2ccc(F)cc2)nc1S(=O)(=O)c1ccc(F)cc1`, “inactive”; with `C=CCN1CCN(C(CC(C)C)c2nnnn2CCOC)CC1` (stereo not given), “inactive”.

Values taken from PubChem BioAssay AID504882 (Broad Institute, 2011).
